High-throughput results from PubChem.
Hits are enriched below; roughly 2.2% of the tested compounds scored in any of these assays.
S2 tox – reduces viability in counter-screen for ATXN expression inhibitors. S2 cells (HEK-293 line with an ATXN2-luciferase reporter) viability, CellTiter-Fluor protease fluorescence, 24 h. Potency, µM (top dose mostly 56.7 µM), hits mostly cytotoxic. actives 0.49% (n = 400,000). AID 651635; note: potency is the fitted concentration of half-maximal effect; nearly all actives have a fitted effect of over 40% in size
HepG2 tox – kills HepG2 cells in TGF-b inhibitor counter-screen. Potency, µM (top dose mostly 46.1 µM), without a hit: top-dose activity change, negative = cytotoxicity, usual class: cytotoxic. AID 588856. actives 0.76% (n = 410,000). HepG2 CAGA-GFP viability, ATP luminescence, 18 h; note: potency is the fitted concentration of half-maximal effect
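HepG2 CAGA-GFP cells (1000/well, DMEM with 1% FBS) received compound, then TGF-beta at 500 pg/mL final, and were incubated 18 hours at 37 degrees C. Viability was read by CellTiter-Glo luminescence. Media-only wells were set as complete cell-killing and DMSO as no toxicity.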
TGFb inhibitor – blocks TGF-b signaling; HepG2 CAGA-GFP TGF-b/SMAD3 reporter, GFP fluorescence, 18 h; TGF-beta stimulated, 500 pg/mL final; Potency, µM (doses to about 46.1 µM), without a hit: at the highest dose activity, negative = inhibition, most hits filed as inhibitors; actives 1.2% (n = 410,000); AID 588855; note: potency is the fitted concentration of half-maximal effect; % is set by controls: 0 for no effect and ±100 for the full control effect; nearly all actives have a fitted effect of over 65% in size
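Per well, imaged GFP fluorescence of HEPG2 CAGA-GFP cells gives the signal; cells get compound, then TGF-beta (500 pg/mL final), 18 h at 37 degrees C; %Activity versus -TGF-beta and +DMSO controls.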
ATXN2 expr inh – reduces ATXN2 reporter expression in HEK-293 cells | HEK-293 ATXN2-luciferase reporter, luminescence, 24 h | Potency, µM (highest dose often 57 µM), inactives show top-dose activity change, negative = inhibition, usual class: inhibitors | actives 0.72% (n = 360,000) | AID 1745845; note: potency is the fitted concentration of half-maximal effect; % is set by controls: 0 for no effect and ±100 for the full control effect; nearly all actives have a fitted effect of over 55% in size
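ATXN2-luciferase reporter cells (luciferase flanked by upstream and downstream ATXN2 gene portions) were treated 24 h at 37 °C with compounds at up to 57 uM. SteadyGlo luminescence gave expression; GF-AFC fluorescence gave viability.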
LDHA block – LDHA (human) enzyme inhibition; purified LDHA, NADH/diaphorase-resazurin fluorescence; active compounds read low; activity change, % (values are at about 110 or 230 µM); actives 0.15% (n = 480,000); AID 1347041; in the data active = activity change below about -30%; inconclusive = mostly about -25% to -30%;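 note: plate controls were DMSO wells for no effect and wells without enzyme for full effect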
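Resorufin fluorescence (ex540/em590), read at 0 and 20 min after diaphorase/resazurin addition, reports the NADH left after a 5 min room-temperature reaction of 2 nM human LDH5 with 0.06 mM NADH and 0.2 mM pyruvate.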
mIDH1 inhibitor – blocks human mutant IDH1 R132H enzyme; Potency, µM (doses to about 76.6 µM), without a hit: top-dose activity change, negative = inhibition, most hits filed as inhibitors; actives 0.093% (n = 390,000); IDH1-R132H enzyme, NADPH consumption, diaphorase/resazurin fluorescence; O75874; note: potency is the fitted concentration of half-maximal effect; % is set by controls: 0 for no effect and ±100 for the full control effect; nearly all actives have a fitted effect of over 65% in size
Target sequence (O75874 whole entry R132H, stated change not applied): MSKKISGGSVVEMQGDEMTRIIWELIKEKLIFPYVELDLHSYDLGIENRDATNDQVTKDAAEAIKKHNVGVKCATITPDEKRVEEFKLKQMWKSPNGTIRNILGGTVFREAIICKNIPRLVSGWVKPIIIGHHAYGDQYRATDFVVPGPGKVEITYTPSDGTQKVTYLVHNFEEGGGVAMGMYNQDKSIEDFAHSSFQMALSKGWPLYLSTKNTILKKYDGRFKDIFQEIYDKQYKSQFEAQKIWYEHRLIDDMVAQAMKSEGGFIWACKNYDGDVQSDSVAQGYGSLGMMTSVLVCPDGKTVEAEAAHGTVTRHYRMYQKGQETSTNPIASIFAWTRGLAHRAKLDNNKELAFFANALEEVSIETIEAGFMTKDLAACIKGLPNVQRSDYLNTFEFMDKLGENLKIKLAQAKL
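IDH1-R132H (0.5 ug/mL dispensed) in pH 7.5 Tris buffer was preincubated 30 min with compound, then given a substrate mix of 0.016 mM NADPH and 2 mM alpha-KG for 80 min at room temperature; remaining NADPH was read by diaphorase/resazurin fluorescence.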
* hit, by the source's call; i = inactive; ? = inconclusive; · = no result given; [ ] = remark or other dose. Unless noted, calls come from the whole dose curve; as a rule, active = well fitted curve in the direction sought with a large enough effect; inconclusive = small, poorly fitted or top-dose-only effect, or another doubt; inactive = no such curve, though single readings can be large; an effect the other way counts as inactive or inconclusive.

SMILES | S2 tox | HepG2 tox | TGFb inhibitor | ATXN2 expr inh | LDHA block | mIDH1 inhibitor
NC(N)=N/N=C/c1cn(-c2ccccc2)nc1-c1cccs1 | · | 11µM* | ? | · | -10 | 8%
COc1cc(C)c(CNCCc2c[nH]c3ccccc23)cc1C | ? | 11µM* | ? | · | -7 | 16%
COc1cccc(NC(=O)Cn2cc(C(=O)c3ccccc3)c3ccccc32)c1 | · | -18% | 10µM* | · | -6 | 7%
COc1cccc(-c2nn3c(=O)cc(CN4CCN(C(=O)COc5ccccc5C)CC4)nc3s2)c1 | ? | -5% | -19% | -32% | -4 | -6%
COC(=O)c1c(C)n(Cc2ccccc2)c2ccc(O)cc12 | i | -6% | 4% | 0% | -24 | -4%
COc1ccc2c(c1)CCc1c(C(=O)Nc3c(C)nn(Cc4ccccc4C)c3C)noc1-2 | ? | -30% | 13µM* | 0% | 8 | -2%
O=C1N[C@@H](Cc2ccccc2)C(=O)N2[C@H]3Nc4ccccc4[C@@]3([C@]34C[C@H]5C(=O)N[C@@H](Cc6ccccc6)C(=O)N5[C@H]3Nc3ccccc34)C[C@@H]12 | 13µM* | -4% | ? | ? | 3 | -14%
CCOC(=O)c1c(C)n(Cc2ccccc2)c2ccc(O)cc12 | i | 7% | 18µM* | 4% | 29 | 4%
CCOC(=O)c1c(C)[nH]c(C(=O)C(C)N2CCCC2)c1C (stereo not drawn) | i | -1% | 0% | -10% | -2 | 1%
COc1cc(C)c(CN2CC=C(c3ccc(F)cc3)CC2)cc1C | ? | -22% | 7% | -13% | -5 | 3%
NC(Cc1ccccc1)c1csc(Nc2ccccn2)n1 (stereo not drawn) | ? | -37% | ? | -21% | -13 | ·
CC(/C=C(\C)Nc1ccccc1)=Nc1ccccc1 | i | -9% | -17% | -5% | 6 | 22%
CC(C1CC1)N(C)C(=O)c1cn(Cc2ccccc2)c2ccccc12 (stereo not drawn) | · | · | · | · | 3 | ·
Cc1ncc([N+](=O)[O-])n1CCOC(N)=O | i | -16% | -4% | · | 1 | -8%
C=CCn1c(O)c(C(CC)=NCc2ccco2)c(=O)[nH]c1=O | i | -2% | -6% | 4% | 2 | 3%
C=C1C(=O)O[C@@H]2C[C@@H](C)[C@@H]3C=CC(=O)[C@@]3(C)[C@@H](OC(C)=O)[C@H]12 | · | 2.5µM* | 0.71µM* | 1.1µM* | -2 | -2%[38.3 µM]
Cc1[nH]c2ccc(OC(F)(F)F)cc2c1CCNCc1cccc([N+](=O)[O-])c1 | i | i | ? | ? | -1 | 5%
O=c1c2ccccc2nc(-c2ccc(-c3ccccc3)cc2)n1-c1ccncc1 | i | -32% | ? | 3% | -5 | 3%
COc1ccccc1NC(=O)Cn1c(=O)oc2cc(S(=O)(=O)N3CCCC3)ccc21 | i | 0% | 15% | -3% | -3 | 4%
CC(C)[C@]12O[C@@H]1[C@@H]1O[C@]13[C@]1(O[C@H]1C[C@@H]1C4=C(CC[C@@]13C)C(=O)OC4)[C@H]2O | · | · | · | 0.12µM* | · | ·
CCCCCSc1cc(OC)c(CCNC)cc1OC | i | 10µM* | ? | -12% | 0 | 2%
NC(Cc1ccc(F)cc1)c1csc(Nc2cnccn2)n1 (stereo not drawn) | i | -34% | 2% | 10% | -8 | ·
CCOc1ccc(N=Cc2c(O)n(-c3ccc(C)c(C)c3)c(=O)[nH]c2=O)cc1 | i | 5.6µM* | 0% | -1% | 7 | 5%
NC(Cc1ccc(F)cc1)c1csc(Nc2ccccn2)n1 (stereo not drawn) | i | 25µM* | ? | ? | 2 | ·
CC(=O)OC1CC(OC2C(O)CC(OC3C(O)CC(OC4CCC5(C)C(CCC6C5CCC5(C)C(C7=CC(=O)OC7)CCC65O)C4)OC3C)OC2C)OC(C)C1OC1OC(CO)C(O)C(O)C1O (stereo not drawn) | ? | -41% | ? | 0.0075µM* | -1 | 1%
SMILES | S2 tox | HepG2 tox | TGFb inhibitor | ATXN2 expr inh | LDHA block | mIDH1 inhibitor
CCOC(=O)c1c(C)n(Cc2ccccc2)c2ccc(OCC(O)Cn3nc(C)nc3C)cc12 (stereo not drawn) | i | -25% | 0% | ? | 1 | -3%
COc1ccc(S(=O)(=O)N2Cc3ccccc3-n3nncc3C2)cc1 | i | 7% | 2% | -8% | -2 | 1%
O=C1NC(=S)NC(=O)C1=Cc1cccn1-c1ccc(O)cc1 | 19µM* | -108% | ? | 24µM* | -2 | 13%
O=c1c2ccccc2nc(-c2cccs2)n1-c1ccccc1 | i | -3% | -12% | -4% | -4 | 6%
CC[C@@]1(O)C(=O)OCc2c1cc1n(c2=O)Cc2cc3ccccc3nc2-1 | · | -39% | -20% | 0.019µM* | -7 | ·
O=C(CSC(c1ccccc1)c1ccc(Cl)cc1)NCc1cccs1 (stereo not drawn) | · | · | · | · | 10 | ·
Cc1ccc(S(=O)(=O)N2Cc3cc(-c4ccccc4)ccc3-n3nncc3C2)cc1 | i | -8% | ? | -11% | -5 | ·
N=c1c2c(-c3ccccc3)c(-c3ccccc3)n(Cc3ccccc3)c2ncn1C1CCC(O)CC1 (stereo not drawn) | · | · | · | 24µM* | · | ·
Cc1cccc(NP(=O)(Oc2ccccc2F)Oc2ccccc2F)c1 | i | -60% | 13µM* | -16% | 1 | 1%
COc1ccc(NC(=O)Cn2c(=O)oc3cc(S(=O)(=O)N4CCC(C)CC4)ccc32)c(OC)c1 | · | -30% | 13µM* | · | 5 | 0%
COc1ccc(CNCCc2c[nH]c3ccccc23)c(OC)c1C | ? | -59% | -29% | -31% | -23 | 0%
N=c1sc2c(n1Cc1ccccc1)CCCC2 | i | -29% | -16% | -8% | 3 | 3%
COc1ccc(C(=O)C2CCCN(Cc3cnc(C)s3)C2)c(OC)c1 (stereo not drawn) | · | -16% | -28% | -4%[11.3 µM] | -1 | 6%
CC(O)C1C=CC=CC(=O)OC2CC3OC4C5OC5(C)CCC4(COC(=O)C4OC4(C)C(O)CO1)C2(C)C31CO1 (stereo not drawn) | 0.0067µM* | 7% | 0.25µM* | ? | -2 | -1%
